Compound activity from PubChem.
In the library only some 12% were active in any assay of this set; here they are far more common.
NS1 function inh – influenza NS1 inhibition | 270,000 tested, 0.4% active | Potency, µM (top dose mostly 46.1 µM) | AID 2326; also: actives are rising curves; nearly all actives have a fitted effect of over 50% in size
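Compounds were scored for reversing the slow growth caused by influenza A NS1 in S. cerevisiae, measured by optical density at 600 nm. Assay medium contained 2% galactose at pH 6.0; NS1-free yeast of the same strain were the positive control.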
SARS PLpro yeast – SARS-CoV PLP inhibition in yeast; S. cerevisiae expressing SARS-CoV PLpro, growth rescue; Potency, µM (series often up to 32.9 µM), hits mostly activators; 330,000 tested, 0.19% active; AID 485353; also: nearly all actives have a fitted effect of over 55% in size
Shiga toxin inh – inhibitors of Shiga toxin in Vero cells; AID 2315; inhibition, % at 38.7 µM; Vero cells, Shiga toxin protein synthesis inhibition reporter; 290,000 tested, 9.2% active; in the data active = inhibition mostly above about 28%, no sharp cut-off; inactive = mostly below about 43%
Cycloheximide cs – counter-screen for Shiga toxin inhibitors: cycloheximide protein synthesis inhibition; cell reporter, cycloheximide protein synthesis inhibition counterscreen; max response, %; 300,000 tested, 12% active; in the data active = max response mostly above about 13%, no sharp cut-off; inactive = mostly below about 14%; also: read at 38.3 µM for the half of the compounds with a filed dose
Of the large screens only hits and unclear results are named; the others gave an inactive call. Unless noted, calls follow the shape of the full dose curve.

CC(C)(C)c1cc[n+](C2=C([O-])c3ccccc3C(=O)/C2=N\S(=O)(=O)c2ccccc2)cc1	Shiga toxin inh 95, Cycloheximide cs 58
Cc1nn(-c2ccccc2)c(Cl)c1C(=O)NC1CCCCC1	Cycloheximide cs 15
COCC(=O)n1nc(-c2ccccc2)nc1NCc1ccc(F)cc1	Shiga toxin inh 47
Cc1ccc(NC(=O)C2CCCN(C(=O)Nc3ccc(F)cc3)C2)cc1 (stereo not given)	none
C=CCn1c(-c2ccc3ncccc3c2)n[nH]c1=S	NS1 function inh inconclusive
N/C(=N\OC(=O)c1cccc([N+](=O)[O-])c1)c1cccnc1	Cycloheximide cs 26
Cc1ncc(N=Nc2ccc(F)cc2)c(-c2ccc(Cl)cc2)n1	none
COc1ccc(C2N(Cc3ccccc3)CC(=O)N2/N=C(\C)c2ccccc2)cc1 (stereo not given)	Shiga toxin inh 71, Cycloheximide cs 24
COc1cccc(-c2noc(C3CCCN(C(=O)c4ccccc4OC)C3)n2)c1 (stereo not given)	Shiga toxin inh 47.8, Cycloheximide cs 52.1
CCCCN1C(=O)C2(NNc3ccccc3O2)c2ccccc21 (stereo not given)	Shiga toxin inh 62, Cycloheximide cs 47
O=C(N/N=C/c1ccco1)c1cccc(N2CCCC2=O)c1	Shiga toxin inh active, Cycloheximide cs 29
C[N@@+]1(CC[N@@+]2(C)CCC[C@H]2c2cccnc2)CCC[C@@H]1c1cccnc1	none (no result: SARS PLpro yeast, Shiga toxin inh, Cycloheximide cs)
Cc1cc(/C=C(\C#N)C(=O)OCC(=O)Nc2ccc(OC(F)F)cc2)c(C)n1CC(C)C	NS1 function inh inconclusive, Cycloheximide cs 26.2
Cc1ccc(C2=NN=C(NC(=O)CSc3nncn3C)SC2)cc1	none
Cc1sc[n+](CC(=O)c2ccc(Br)cc2)c1C	none
Cc1ccc(NCc2ccc(C)s2)cc1	Shiga toxin inh 66, Cycloheximide cs 37
CC1CN(C(=O)CCC(=O)N2CCN(c3cccc(C(F)(F)F)c3)CC2)c2ccccc2O1 (stereo not given)	none
COC(=O)CNC(=O)/C=C/c1ccc(OC)cc1	Shiga toxin inh 57, Cycloheximide cs 27
Cc1nc(N2CCN(c3ccccc3)CC2)nc2c1C(=O)CCC2	none
CCCCN(C(=O)c1cc(S(=O)(=O)N2CCOCC2)ccc1Cl)c1c(N)n(CC(C)C)c(=O)[nH]c1=O	none (no result: NS1 function inh, Shiga toxin inh, Cycloheximide cs)
CC(OC(=O)c1ccccc1Nc1ccc(SC(F)F)cc1)C(N)=O (stereo not given)	SARS PLpro yeast inconclusive
CCOc1ccc(N(CC(=O)N2CCN(c3ccc(F)cc3)CC2)S(=O)(=O)c2c(C)noc2C)cc1	none
C=CCN1C(=O)S/C(=C/c2ccsc2)C1=O	Shiga toxin inh 62, Cycloheximide cs 37
CCN1C(=O)S/C(=C/c2cn(C)c3ccccc23)C1=O	Shiga toxin inh 44, Cycloheximide cs 27
Cc1cccc(Nc2nc(-c3ccccc3)c(C(=O)Nc3cccnc3)s2)c1	Shiga toxin inh 48, Cycloheximide cs 33
COc1ccc(-n2nc3ccc(N)cc3n2)cc1Cl	Cycloheximide cs 28 (no result: Shiga toxin inh)
CCC(=O)Nc1ccc2c(c1)C(=O)c1ccccc1C2=O	Shiga toxin inh 75.8, Cycloheximide cs 36.1
COc1cc(C(=O)NCc2nnc(SCC(=O)Nc3nc4ccccc4s3)o2)cc(OC)c1OC	NS1 function inh inconclusive, Shiga toxin inh 46, Cycloheximide cs 14
CCOC(=O)c1ccc(NC(=S)Nc2ccc(C)cc2)cc1	none
COc1ccc(OCCCC(=O)Nc2nccs2)cc1	Cycloheximide cs 13
COc1ccc(OCC(O)CN(CC(O)COc2ccc(OC)cc2)c2cccc(O)c2)cc1 (stereo not given)	Cycloheximide cs 19
O=C(N/N=C/c1ccc(Br)s1)c1ccco1	Shiga toxin inh 91, Cycloheximide cs 55
Cc1ccc(-c2nc(NC(=O)CSc3ncn[nH]3)ns2)cc1	Shiga toxin inh 59, Cycloheximide cs 16
COc1ccccc1C(=O)Nc1nc2ccccc2s1	none (no result: SARS PLpro yeast, Shiga toxin inh)
Cc1cc(NC(=O)C(=O)c2c(C)[nH]c3ccccc23)no1	none (no result: NS1 function inh)
CCCCCCn1c(-c2cccs2)n[nH]c1=S	none
CCCc1ccc2oc(C(=O)N3CCN(C4CCS(=O)(=O)C4)CC3)c(C)c2c1 (stereo not given)	Cycloheximide cs 23
COc1ccc2oc(=O)c(C(=O)C[n+]3cccc(C)c3)cc2c1	none
COc1ccccc1CNC(=O)/C=C/c1ccc(S(=O)(=O)NCc2ccco2)cc1	Shiga toxin inh active, Cycloheximide cs 19.5
Cc1nnc(SCC(=O)NC(C)(C)C)n1CCc1ccccc1	Cycloheximide cs 11
CC(=O)c1ccccc1OCCCCN1CCCCC1	none
COC(=O)c1c(NC(=O)C2CCCCC2C(=O)O)sc2c1CCCCC2 (stereo not given)	Shiga toxin inh 84, Cycloheximide cs 40
O=C(NC1CCCc2ccccc21)c1ccc(F)cc1F (stereo not given)	none
